Screens (PubChem BioAssay)
FBW7 act – activators of human E3 ligase FBW7 | Q969H0 | AlphaScreen FBW7–phospho-cyclin E peptide binding, activator screen | normalized activity (activation), % at 26.1 µM | 650,000 compounds, 0.13% hits; in the data active means normalized activity above about 1.9%;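 further: purified mutant Fbw7 with reduced substrate affinity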
Target sequence (Q969H0 whole entry, looked up): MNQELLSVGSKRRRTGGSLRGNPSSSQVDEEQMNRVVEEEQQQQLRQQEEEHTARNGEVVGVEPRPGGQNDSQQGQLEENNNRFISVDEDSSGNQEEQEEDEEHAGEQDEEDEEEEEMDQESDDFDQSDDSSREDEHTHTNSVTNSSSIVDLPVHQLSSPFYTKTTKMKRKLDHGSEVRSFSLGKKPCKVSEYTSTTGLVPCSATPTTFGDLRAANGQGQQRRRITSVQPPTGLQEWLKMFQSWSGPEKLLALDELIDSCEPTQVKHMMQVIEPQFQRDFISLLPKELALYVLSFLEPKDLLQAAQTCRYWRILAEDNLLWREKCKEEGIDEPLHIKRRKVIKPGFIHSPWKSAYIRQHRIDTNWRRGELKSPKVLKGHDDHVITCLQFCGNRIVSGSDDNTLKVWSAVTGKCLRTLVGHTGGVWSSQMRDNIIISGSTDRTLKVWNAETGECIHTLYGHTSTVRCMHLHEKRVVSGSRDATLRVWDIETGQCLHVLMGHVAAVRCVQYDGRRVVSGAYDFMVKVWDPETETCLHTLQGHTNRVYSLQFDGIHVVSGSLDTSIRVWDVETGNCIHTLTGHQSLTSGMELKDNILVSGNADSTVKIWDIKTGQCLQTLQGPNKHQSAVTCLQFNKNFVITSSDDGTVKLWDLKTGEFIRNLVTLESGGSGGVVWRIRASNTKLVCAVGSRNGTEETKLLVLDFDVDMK
GPR151 ag – activators of human GPR151; PathHunter beta-arrestin GPR151 cells, luminescence; 650,000 compounds, 1% hits; activation, % at 11.2 µM; Q8TDV0; AID 1508602; in the data active means activation above about 4.9%;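 further: 0% = median of compound wells and 100% = cells with positive control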
MITF inh – human MITF inhibition, primary screen. O75030. AlphaScreen MITF homodimerization, bead proximity signal. inhibition, % at 2.6 µM. 650,000 compounds, 0.91% hits. AID 1259374; in the data active means inhibition above about 50%;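 further: 0% = vehicle wells with protein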
TEAD-YAP block – TEAD-YAP interaction inhibition | HEK-TIYL cells, TEAD-Gal4/YAP UAS-luciferase luminescence | inhibition, % at 9.12 µM | 640,000 compounds, 1.4% hits; in the data active means inhibition above about 32%;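 further: 0% = median of test compound wells and 100% = reference inhibitor wells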
* marks the source's active call; other numbers are inactive results. Shown are actives, neighbours in structure and some others; about 3.4% of the full set was active somewhere.

SMILES	FBW7 act	GPR151 ag	MITF inh	TEAD-YAP block
CCOC(=O)C(=O)NC(Cc1ccccc1)c1ccccc1 (configuration not stated)	-0.1	0.9	12.6	1.9
Cc1ccc(CS(=O)Cc2ccc(C(=O)N3CCN(c4ccccc4)CC3)o2)cc1 (configuration not stated)	0.7	-0.8	10.8	16.7
CCOc1ccc(NC(=O)c2cccc3ccccc23)c([N+](=O)[O-])c1	-0.3	-1.6	25.2	42.7*
COc1ccc(OC(C)C(=O)O/N=C(\N)c2ccc([N+](=O)[O-])cc2)cc1 (configuration not stated)	-0.7	-0.3	2.3	-0.9
N#Cc1c(NC(=O)CCc2ccccc2)sc2c1CCCC2	0.2	-0.1	11.9	46.6*
O=[N+]([O-])c1cc2c(cc1C=Nc1ccc(O)cc1)OCO2	0.2	-2.3	53.3*	7.0
COc1cccc(CCN2CCC3(CC2)OCc2cccc(OC)c2O3)c1	0.5	-0.3	20.3	6.5
CN(C)c1ccc(NC2CC(=O)N(c3ccc(F)cc3)C2=O)cc1 (configuration not stated)	0.0	0.1	1.4	-5.5
CC1=C(C(=O)Nc2ccc(C)cn2)C(c2ccsc2)C2=C(CC(C)(C)CC2=O)N1 (configuration not stated)	-0.3	-0.2	-17.1	55.1*
COc1ccccc1CN=c1c([N+](=O)[O-])nn(-c2cccc(Cl)c2)n1O	-0.2	-1.2	8.6	1.3
O=[N+]([O-])c1ccccc1CN1CCC(O)CC1	0.2	1.0	21.2	-9.4
Cc1ccccc1S(=O)Cc1ccc(C(=O)N2CCN(c3ccccn3)CC2)o1 (configuration not stated)	0.1	1.0	15.0	42.2*
COc1ccc(CNC(=O)CN2CCC(n3nnc4cc(C(F)(F)F)ccc43)CC2)cc1	0.0	2.4	3.1	5.4
CN1C(=O)C(=Cc2ccccc2OCC(=O)O)C(=O)N(C)C1=S	-0.3	1.3	72.1*	5.9
C#CCN(Cc1ccco1)C(=O)CSc1ccc2nnc(-c3cccnc3)n2n1	0.6	-1.5	14.1	2.8
CC1CCCN(C(=O)c2ccc3c(=O)n(Cc4ccco4)c(=S)[nH]c3c2)C1 (configuration not stated)	-0.3	-0.7	9.6	5.0
Cc1ccc2c(c1C)N[C@@H](c1ccc(C(=O)O)cc1)[C@H]1CC=C[C@@H]21	-0.6	-0.6	71.2*	12.0
Cc1ccc(N2NC3(CCCCCC3)NC2=S)cc1	0.1	0.2	7.5	-2.8
C=CCc1ccccc1OCC(=O)N/N=C/c1ccc([N+](=O)[O-])cc1	0.0	1.3	15.1	32.9*
COc1ccc(C(=O)NC2CCSC2=O)cc1[N+](=O)[O-] (configuration not stated)	2.0*	-0.9	20.5	-5.6
Cc1noc(C)c1-c1cncc(C(=O)NCc2cccc(C(F)(F)F)c2)c1	-0.1	1.2	-5.7	-9.8
Nc1nc(NC2CCN(Cc3ccccc3)CC2)cc(N2CCCC2CO)n1 (configuration not stated)	0.0	-0.6	-16.3	1.6
O=[N+]([O-])c1ccccc1CN1CCc2ccccc2C1	-0.2	1.6	21.0	11.4
CNc1ccccc1C(=O)OCC(=O)c1ccc(Cl)cc1	0.3	0.4	-27.8	-18.2
O=C(CCc1ccccc1)N1CCc2c(nc(N3CCCC3)[nH]c2=O)C1	0.0	4.4	13.3	2.5
SMILES	FBW7 act	GPR151 ag	MITF inh	TEAD-YAP block
Cc1cc(C)nc(NS(=O)(=O)c2ccc(Nc3ncnc(N)c3[N+](=O)[O-])cc2)n1	0.0	1.6	-1.2	-3.2
COc1ccc(-c2cc(C(=O)N/N=C(\C)c3ccc(Cl)cc3)[nH]n2)cc1	0.1	0.4	0.0	19.9
O=C(Nc1ccc2nc(-c3ccccc3)oc2c1)C1(c2ccccc2)CCCC1	0.0	-0.4	-0.3	8.5
Cc1ccccc1/C=C1\SC(=Nc2ccccc2Cl)NC1=O	-0.1	-0.1	-3.0	45.1*
O=C(NC1CCCC1)C1CCN(C(=O)c2ccc(F)cc2)CC1	0.2	-0.8	22.5	4.0
CC(=O)c1c(C)[nH]c2ccccc2c1=O	0.0	0.5	-1.3	-6.1
CCCc1[nH]nc2c1C(c1c(OC)cc(OC)cc1OC)C(C#N)=C(N)O2 (configuration not stated)	-0.2	0.8	11.6	2.7
COCc1c(C#N)c(Cl)nc(C)c1[N+](=O)[O-]	-0.4	-1.8	-5.5	3.6
CC1=CC(C)(C)N=C(Nc2nc(C)c3cc(C)cc(C)c3n2)N1	0.0	0.1	-7.6	59.3*
O=C(NCc1ccco1)c1ccc2cncc(-c3cc4ccccc4o3)c2n1	-0.3	0.2	3.3	54.2*
CC(C)[C@H]1NC(=O)[C@H]2CN(C(=O)OCc3ccccc3)CCN2C1=O	-0.2	-1.8	-3.0	-9.6
CC(=O)c1c(C)[nH]c(C(=O)OCC(=O)Nc2cccc(Cl)c2)c1C	0.1	-0.8	7.1	43.9*
COc1ccc(C)cc1-n1c(C)cn2c3c(=O)n(C)c(=O)n(C)c3nc12	0.0	0.6	8.2	44.6*
O=C(CN1CCN(C2CCCCC2)CC1)Nc1ccc(Br)cc1	0.2	0.3	4.8	9.7
CCCCC(=O)NC(c1ccc(N(C)C)cc1)c1ccc2cccnc2c1O (configuration not stated)	-2.0	-0.8	21.8	75.1*
CCOC(=O)c1c(C)[nH]c(C(=O)N/N=C\c2ccc([N+](=O)[O-])cc2)c1C	0.1	-0.7	4.7	41.4*
CCNC(=O)/C(C#N)=C/c1c(Oc2ccccc2C)nc2ccccn2c1=O	-0.1	-5.6	5.3	33.7*
Cc1ccc2[nH]c3nc(N/N=C/c4ccc(O)c(O)c4)nnc3c2c1	-1.5	-0.7	87.0*	-4.4
CCN(CC)CCn1c(=N)n(CC(=O)c2ccc(C)cc2)c2ccccc21	3.3*	-0.3	18.1	13.4
Cc1ccc2c(c1)C(c1ccccc1)CC(C)N2C(=O)c1ccco1 (configuration not stated)	0.0	0.2	-0.9	50.5*
Cc1ccc(S(=O)(=O)Cc2ccc(C(=O)N3CCN(c4ccccc4)CC3)o2)cc1	-0.2	-0.5	15.9	40.4*
COc1cccc(/C=N/NC(=O)C(=O)Nc2cccc(C(F)(F)F)c2)c1OC	1.0	1.5	16.4	-6.7
Cc1ccc(-c2cccc3cnc(Nc4ccc(-n5cnc(N6CCOCC6)n5)cc4)nc23)cn1	0.7	0.2	1.4	49.3*
CCOC(=O)c1c(-c2ccccc2)csc1NC(=O)CCN1CCN(C)CC1	-0.2	0.2	50.2	1.6
COc1ccc(NC(=O)CSc2nnc3c(n2)[nH]c2ccc(C)cc23)c([N+](=O)[O-])c1	-0.1	-1.0	-6.5	-5.4
SMILES	FBW7 act	GPR151 ag	MITF inh	TEAD-YAP block
CC(=O)C1=C(c2ccc(C(C)(C)C)cc2)N(C(C)=O)n2c(C)nnc2S1	-0.1	-1.4	0.6	38.5*
Cc1ccc(OCCN)c(Br)c1	0.4	1.5	2.6	-1.3
CC(C)c1ccc2oc(-c3ccc(N)cc3O)nc2c1	-0.1	-0.9	-3.2	86.8*
COc1ccccc1NC(=O)CSc1nc2ccsc2c(=O)n1-c1ccc(Cl)c(C)c1	0.9	0.7	14.9	-11.9
O=C(O)CCCCCNC(=O)COc1ccc(Cl)cc1Cl	-0.1	-0.3	9.4	69.2*
CCS(=O)(=O)Nc1ccc(-c2cn3c(C)csc3n2)cc1	-0.1	1.9	-0.2	33.1*
COc1ccc(NC(=O)C2(N(Cc3ccco3)C(=O)Cc3nc(N)n[nH]3)CCCCC2)cc1	-0.2	-2.0	22.6	-8.1
CCCC(C)c1nnc(NC(=O)c2c(OC)cccc2OC)s1 (configuration not stated)	-0.2	2.1	1.0	0.0
